Screening results as filed in PubChem BioAssay.
FEN1 inh = human FEN1 inhibition | P39748 | Recombinant FEN1 flap cleavage, fluorescence, 15 min | Potency, µM (doses to about 114 µM), hits mostly inhibitors | 0.35% of 390,000 active | AID 588795; further: nearly all actives have a fitted effect of over 65% in size
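Compounds are tested as a concentration series against 10 nM FEN1; after a 15 min room-temperature preincubation, 50 nM substrate starts cleavage, with plate reads at 0 and 15 min. Normalized responses are fitted by a Hill equation.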
TDP1 block = blocks human tyrosyl-DNA phosphodiesterase 1; Q9NUW8; recombinant TDP1, AlphaScreen DNA substrate cleavage; Potency, µM (top dose mostly 130 µM), most hits filed as inhibitors; 0.28% of 350,000 active; AID 485290; further: nearly all actives have a fitted effect of over 40% in size
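Signal: AlphaScreen proximity between streptavidin donor and anti-FITC acceptor beads on intact substrate. Reaction: Tdp1 1 nM, substrate 15 nM final, 5 min RT after 15 min compound preincubation.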
PI5P4K alpha inh = PI5P4K alpha (human) kinase inhibition; PI5P4Kalpha enzyme, ADP-Glo luminescence, 60 min; stronger effect = lower value; AID 652105; max response, %; P48426; 1.2% of 330,000 active; active means max response of -50% or lower; inconclusive means between -30% and -50%; inactive means -30% or higher; further: value at the top dose of about 77 µM
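Controls without substrate or without enzyme flank wells where PI5P4Kalpha converts substrate using 5 microM ATP (final). Incubation lasts 60 minutes at room temperature; ADP formed is read by ADP-Glo luminescence.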
Tb PGK inh = T. brucei PGK inhibition. PGK/GAPDH coupled, Kinase-Glo luminescence, 60 min. Potency, µM (doses to about 57.5 µM), most hits filed as inhibitors. 0.043% of 380,000 active. AID 602233; further: nearly all actives have a fitted effect of over 60% in size
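Luminescent ATP detection (Kinase-Glo Plus) follows a 60-minute room-temperature incubation, with wells lacking PGK as controls. Buffer: 100 mM TEA (pH 7.6), 5 mM MgCl2, 0.01% Tween-20. Coupling enzyme GAPDH (100 nM final) supplies unstable 1,3-BPG in-well.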
WRN helicase inh = WRN helicase (human) inhibition | 0.46% of 360,000 active | Potency, µM (highest dose often 114 µM), most hits filed as inhibitors | Q14191 | WRN helicase unwinding, fluorescent forked duplex, kinetic | AID 651768; further: nearly all actives have a fitted effect of over 55% in size
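WRN at 20 nM final was preincubated with compound for 15 min at room temperature; reaction started with 100 nM forked duplex oligonucleotide carrying fluorophore and quencher plus 2 mM ATP (final). Unwinding followed kinetically by red fluorescence (ex 525/em 598 nm).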
Tb PFK inh = T. brucei PFK enzyme inhibition | O15648 | T. brucei PFK, ADP-Glo luminescence | Potency, µM (highest dose often 57.5 µM), actives largely listed as inhibitors | 0.17% of 330,000 active; further: nearly all actives have a fitted effect of over 60% in size
Target sequence (O15648 whole entry, looked up): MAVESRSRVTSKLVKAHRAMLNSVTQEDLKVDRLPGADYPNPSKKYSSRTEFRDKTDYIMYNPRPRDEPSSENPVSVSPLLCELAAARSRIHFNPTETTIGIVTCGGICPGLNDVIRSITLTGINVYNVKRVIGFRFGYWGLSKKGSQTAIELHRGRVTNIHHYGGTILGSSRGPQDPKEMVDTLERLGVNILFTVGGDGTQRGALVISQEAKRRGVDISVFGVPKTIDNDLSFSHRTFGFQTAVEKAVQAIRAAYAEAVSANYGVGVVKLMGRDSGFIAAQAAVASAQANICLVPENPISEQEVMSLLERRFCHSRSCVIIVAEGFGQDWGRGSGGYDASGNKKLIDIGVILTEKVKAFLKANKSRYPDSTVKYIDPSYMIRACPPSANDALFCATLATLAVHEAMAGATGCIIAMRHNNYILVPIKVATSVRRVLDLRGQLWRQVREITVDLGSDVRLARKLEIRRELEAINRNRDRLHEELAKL
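PFK 1.25 nM, F6P 0.5 mM, ATP 0.1 mM, 0.1 M TEA pH 8.0, 5 mM MgCl2, 0.01% Tween20, 0.1% BSA; 45 min RT. ADP-Glo readout. qHTS titration up to 57 uM; curves fitted, compounds curve-classed.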
A number is an active result; – = inactive; ? = inconclusive; · = no result given; ! = not active in a repeat; [ ] = remark or other dose. This is a sample that favours compounds with a hit; in the whole collection about 1.5% have one here. Unless noted, the call rests on the fitted dose curve; in most records, active means well fitted curve in the direction sought with a large enough effect; inconclusive means small, poorly fitted or top-dose-only effect, or another doubt; inactive means no such curve, though single readings can be large; an effect the other way counts as inactive or inconclusive.

SMILES	FEN1 inh	TDP1 block	PI5P4K alpha inh	Tb PGK inh	WRN helicase inh	Tb PFK inh
N#CC(C#N)=NNc1ccc(S(N)(=O)=O)cc1	40µM	·	-107	?	56µM	–
COc1ccc2[nH]c3c(c2c1)CCN=C3C	50µM	–	–	–	–[11.6 µM]	–
O=C1NC(=S)N(c2ccc(Cl)cc2)C(=O)/C1=C/N1CCN(C(=O)c2ccco2)CC1	–	–	–	–	–	–
COC(=O)NC/C=C\c1nc(CC/C=C\C(=O)O[C@H]2C[C@H]3CC(=O)O[C@@H](/C=C\CC(C)C)C[C@@H]4CC[C@H](C)[C@H](C[C@@H](OC)C[C@H](C2)O3)O4)co1	·	–[21 µM]	·	·	·	·
O=C1NC(=O)C(=Cc2ccco2)C(=O)N1	?	·	-84	11µM	?	·
O=C1NC(=O)C(=Cc2ccc(Sc3ccccc3)o2)C(=O)N1	?	–	-52	–	11µM	–
O=C1NC(=O)N(Cc2ccccc2Cl)C(=O)/C1=C/c1cccs1	?	–	?	–	?	–
Cc1ccc(N2C(=O)NC(=O)/C(=C\c3ccoc3)C2=O)cc1	–	–	?	–	?	–
[Hg+][c]1ccccc1	10µM	–	·	·	·	·
O=C(CN1CCOCC1)Nc1ccc(Br)cc1C(=O)c1ccccc1	–	–	·	–	–	–
COc1ccccc1N1C(=O)NC(=O)/C(=C/c2ccc3c(c2)Cc2ccccc2-3)C1=O	79µM	·	?	–	–[11.6 µM]	–
O=C(Nc1ccc(Br)cc1C(=O)O)c1ccc2c(c1)C(=O)N(Cc1ccccc1)C2=O	?	–	-74	–	?	–
O=C(N/N=C\C1C(=O)NC(=S)N(c2ccccc2)C1=O)c1ccc(O)cc1 (centres undefined)	–	–	-57	–	–	–
CC(C)c1ccc(N2C(=O)NC(=O)/C(=C/c3cnc(-c4ccccc4)nc3)C2=O)cc1	–	?	-54	–	50µM	–
C=CCN1C(=O)/C(=C/c2ccc3c(c2)CCCN3CCC)C(=O)NC1=S	–	·	?	–	56µM	–
CC[C@H](C)/C=C(C)/C=C/C1=CC2=C(Cl)C(=O)[C@@](C)(OC(C)=O)C(=O)C2=CO1	?	·	-87	?	45µM	·
O=[N+]([O-])c1ccccc1O	·	–	·	·	·	·
COc1cc2c(cc1OC)C1C(=O)c3c(cc4c(c3O)C=CC(C)(C)O4)OC1CO2 (centres undefined)	·	–	·	·	·	·
O=C1NC(=O)N(Cc2ccccc2)C(=O)/C1=C/c1cnc(-c2ccccc2)nc1	–	–	-73	–	?	–
COc1ccc(CN2C(=O)NC(=O)/C(=C\c3cccc(OC)c3OC)C2=O)cc1	–	–	–	–	?	–
CCC(C)N1C(=O)/C(=C\c2cc3c4c(c2)CCCN4CCC3)C(=O)NC1=S (centres undefined)	–	–	?	–	?	–
COc1ccc(OC)c(N2C(=O)/C(=C/c3ccco3)C(=O)NC2=S)c1	8.9µM	·	-86	3.5µM	3.2µM	?
CSc1ncc(/C=C2/C(=O)NC(=O)N(c3ccc(C(C)C)cc3)C2=O)cn1	–	–	?	–	50µM	–
CC(C)(Cl)Cl	·	–	·	·	·	·
ClC(Cl)(Cl)C(Cl)(Cl)Cl	·	–	·	·	·	·
SMILES	FEN1 inh	TDP1 block	PI5P4K alpha inh	Tb PGK inh	WRN helicase inh	Tb PFK inh
Cc1nn(C(C)(C)C)c(C)c1/C=N/OC(=O)Nc1ccc(Cl)c(Cl)c1	–	–	–	–	–	17µM
CC[N+](=O)[O-]	·	–	·	·	·	·
CCN1C(=O)/C(=C/c2ccc3c(c2)CCN3CCCCl)C(=O)NC1=S	?	–	-73	–	–[11.6 µM]	–
O=C1NC(=O)C(=Cc2ccc(-c3ccc(Cl)cc3)o2)C(=O)N1	18µM	·	–	–	–	–
O=C1NC(=O)N(Cc2ccc(F)cc2)C(=O)/C1=C/c1cccs1	–	–	-56	–	40µM	–
COc1cc(N2CCOCC2)ccc1/C=C1\C(=O)NC(=O)N(Cc2ccc3c(c2)OCO3)C1=O	–	–	?	–	50µM	–
S=P(c1ccccc1)(c1ccccc1)c1c[nH]c2ccccc12	·	–	·	·	·	·
CCC1CN2CCC1CC2C(Oc1cc2ccccc2c2ccccc12)c1ccnc2ccc(O)cc12 (centres undefined)	·	–[21 µM]	·	·	·	·
Nc1nc(/C(=C/CC(=O)O)C(=O)NC2C(=O)N3C(C(=O)O)=CCSC23)cs1 (centres undefined)	·	25µM	·	·	·	·
ClCCN(CCCl)/C(=C\c1ccccc1)c1ccnc2ccccc12	–	·	·	·	·	·
N=C(N)c1ccc(-c2ccc(-c3ccc(C(=N)N)cc3)o2)cc1	40µM	·	·	·	·	·
O=C1NC(=O)C(=Cc2ccc(-c3ccc(F)cc3O)o2)C(=O)N1	18µM	·	-87	–	–[11.6 µM]	?
C=CC1CC=CCC1 (centres undefined)	·	–	·	·	·	·
C=C1CCC(O)C/C1=C\C=C1/CCCC2(C)C1CCC2C(C)CCCC(C)C (centres undefined)	·	–	·	·	·	·
C=CCBr	·	–	·	·	·	·
COc1cc(N2CCOCC2)ccc1/C=C1\C(=O)NC(=O)N(Cc2cccs2)C1=O	–	–	–	–	50µM	–
Cc1cccc(NC(=O)Cn2cc(C(=O)C3CC3)c3ccccc32)c1C	–	–[0.0935 µM]	–	–	?	–
Cc1ccc(C=C2C(Cl)=C(Cl)C(Cl)=C2Cl)cc1	?	·	?	–	45µM	?
ClCC(Cl)CCl	·	–	·	·	·	·
O=C1NC(=O)C(=Cc2coc3ccc(O)cc3c2=O)C(=O)N1	–	·	-73	–	–	–
Cc1ccc(/C=C2/C(=O)NC(=O)N(Cc3ccc(F)cc3)C2=O)o1	·	–	·	·	·	–
COc1cc(N2CCOCC2)ccc1C=C1C(=O)NC(=O)NC1=O	–	–	–	–	–	–
CSc1ncc(/C=C2/C(=O)NC(=O)N(C3CCCCC3)C2=O)cn1	–	–	-57	–	?	–
C[N+]1(C)[C@@H]2CC[C@H]1CC(OC(=O)[C@@H](CO)c1ccccc1)C2 (some centres undefined)	–	–	-58	?	–	–
CCCN1CCCC2Cc3[nH]ncc3CC21 (centres undefined)	·	0.28µM!	·	·	·	·
SMILES	FEN1 inh	TDP1 block	PI5P4K alpha inh	Tb PGK inh	WRN helicase inh	Tb PFK inh
CCC(C=C[C@@H]1OC(=O)C=C[C@H]1C)=C[C@H](C)CC=CC(C)=C[C@@H](C)C(=O)[C@@H](C)[C@H](O)[C@@H](C)CC(C)=CC(=O)O	·	1.3µM	·	·	·	·
CSc1ncc(/C=C2/C(=O)NC(=O)N(C)C2=O)cn1	–	–	?	–	?	–
O=C1NC(=S)N(c2ccc(F)cc2)C(=O)/C1=C/c1ccco1	·	·	·	·	·	6.7µM
[Cl][In]([Cl])[Cl]	?	0.5µM	·	·	·	·
O=C1NC(=S)N(c2ccc(F)cc2)C(=O)/C1=C\c1ccoc1	7.9µM	·	-87	10µM	?	–
COC(=O)C1=C(C)NC(C)=C(C(=O)OC)C1c1ccccc1[N+](=O)[O-]	–	–	-58	–	–	–
CC1=C(C(=O)O)N2C(=O)[C@@H](NC(=O)CCCC(=O)O)[C@H]2SC1	–	–	?	–	–	–
